Measured values taken from PubChem BioAssay AID540276 (National Center for Advancing Translational Sciences (NCATS), 2011).
Out of some 300,000 compounds screened, about 5,400 (1.8%) were called active. Not shown: some 28% with an inconclusive outcome. The entries come from a sample that favours actives as a whole. Values without a mark were called inactive. Calls come from the whole dose curve; tested in HEK293 cells.

assay: qHTS for inhibitors of binding or entry into cells for Marburg Virus; conditions: Marburg virus pseudotyped entry inhibition, cell reporter; series mostly up to 37.8 µM; activity change, negative = inhibition: at the top concentration
% is set by controls: 0 for no effect and ±100 for the full control effect; potency is the fitted concentration of half-maximal effect.

SMILES | activity change, negative = inhibition | Potency
COc1cc(/C=N/Nc2nc3ccccc3s2)ccc1O |  | 10 µM (active)
CN(C)c1ccc(CSc2ccccc2)cc1 | 5.47% | 
CCOc1ccc(C2c3[nH]c4ccccc4c3CCN2Cc2cccn2-c2ncccn2)cc1 (stereo unspecified) |  | 3.16 µM (active)
CC1(C)CC2CC(C)(CN2c2ncnc3ccc(Br)cc23)C1 (stereo unspecified) |  | 6.31 µM (active)
COc1ccc(CN2CCN(C(=O)CCC(=O)Nc3nnc(C(C)C)s3)CC2)cc1F | -1.28% [at 46.1 µM] | 
NC(=O)Cn1cc(/C=N\NS(=O)(=O)c2ccccc2)c2ccccc21 | -7.13% [at 46.1 µM] | 
COc1ccc(/C=C/C(=O)Nc2cccnc2)cc1OC | -4.12% [at 46.1 µM] | 
N#Cc1ccc(C(c2nnnn2CCc2ccccc2)N2CCCCCC2)cc1 (stereo unspecified) |  | 20.6 µM (active)
COc1ccc(CNC(=O)c2cc3c(s2)-c2ccccc2OC3)cc1 |  | 10 µM (active)
Cn1c(N)cc(=O)n(C)c1=S | -7.14% | 
COc1ccc(S(=O)(=O)N2CCN(CC(=O)N3CCOCC3)CC2)cc1OC | -5.82% | 
O=C(CN1CCCCCC1)N1c2ccccc2Sc2ccc(C(F)(F)F)cc21 |  | 18.3 µM (active)
Cc1ccc2c(c1)N(CC(=O)NCC1CCCO1)C(=O)CO2 (stereo unspecified) | 1.4% [at 46.1 µM] | 
Cc1ncc(CC(=O)n2cc(C(=O)c3cc(Cl)ccc3O)cn2)s1 | 9.14% | 
O=C(NNS(=O)(=O)c1ccc([N+](=O)[O-])cc1)C1CCCCC1 | 24.6% [at 46.1 µM] | 
O=C(c1ccc(S(=O)(=O)N2CCCC2)cc1)N1CCN(c2ccccc2F)CC1 | 2.26% | 
Cc1ccc(-c2cc(C(=O)N/N=C/C=C/c3ccco3)c3ccccc3n2)cc1C |  | 2.51 µM (active)
O=C(Nc1ccccc1)c1ccc(NC(=O)c2cccs2)cc1 | -16.6% [at 46.1 µM] | 
Cc1cc(NC(=O)CSc2nnc(-c3ccco3)n2N)no1 | -29.8% | 
Cc1nnc(NC(=O)C(c2ccccc2)c2ccccc2)s1 | 0.601% [at 46.1 µM] | 
COc1ccccc1C(=O)NCCC(=O)NCC(c1ccco1)N1CCCCC1 (stereo unspecified) | 0.853% | 
Cc1noc(C)c1COC(=O)c1cc2ccccc2cc1O | 4.37% | 
COc1cc(C(=O)Nn2c(CC(C)C)nc3ccccc3c2=O)cc(OC)c1OC | -6.04% | 
COc1ccccc1CNC(=O)[C@@H]1CCCN1C(=O)[C@@H]1Cc2ccccc2CN1C(=O)OC(C)(C)C | -17.4% [at 46.1 µM] | 
Cc1ccc(C)c(NC(=O)c2cc(-c3cc(C)cc(C)c3O)n[nH]2)c1 | -20.2% [at 46.1 µM] | 
CCOc1ccc(CCNC(=O)COC(=O)c2ccc(F)c(S(=O)(=O)N3CCOCC3)c2)cc1OCC | 0.565% | 

SMILES | activity change, negative = inhibition | Potency
CCOc1ccc(NC(=O)CN(C)C(=O)c2cccc(S(=O)(=O)N3CCCC3)c2)cc1OCC | -1.71% [at 46.1 µM] | 
CN(Cc1ccccc1)C(=O)C1CCCN(c2ncnc3c2nc2n3CCCCC2)C1 (stereo unspecified) | -26.2% [at 46.1 µM] | 
Cn1c(=O)[nH]c2c(c(C(=O)O)nn2C)c1=O | -0.0312% [at 46.1 µM] | 
COc1ccc(C2(CNC(=O)C(c3ccccc3)c3ccccc3)CCOCC2)cc1OC | -26.8% | 
Cc1cc(Cl)ccc1OCC(=O)N(Cc1ccc(N(C)C)cc1)C1CCS(=O)(=O)C1 (stereo unspecified) | -10% [at 46.1 µM] | 
COc1ccccc1C(=O)OCC(=O)Nc1cccc(S(=O)(=O)NC2=NCCCCC2)c1 | 5.55% | 
COC1C(CO)OC(n2cnc3c(=S)nc(N)[nH]c32)C1O (stereo unspecified) | 21% | 
CCSc1nsc(NC(=O)Nc2cccc(C(C)=O)c2)n1 |  | 10 µM (active)
Cc1ccc(-c2cc(N)on2)cc1 | 6.12% | 
CCCc1nnc(NC(=O)CCC(=O)N2CCN(S(=O)(=O)c3ccc(OC)cc3)CC2)s1 | 1% [at 46.1 µM] | 
Cc1ccc(Nc2ccc(C(N)=O)cc2[N+](=O)[O-])cc1 | -11.4% | 
Cc1ccc(C)c(SCc2nc3sc(C(=O)O)c(C)c3c(=O)[nH]2)c1 | 3.14% [at 46.1 µM] | 
CN1CCN(c2cc(N3CCNCC3)ccc2[N+](=O)[O-])CC1 |  | 5.01 µM (active)
COc1ccc(Cl)cc1NC(=O)COC(=O)c1ccc(Br)o1 | 4.51% [at 46.1 µM] | 
COc1ccc(OCC(=O)NNC(=O)C2CCC2)cc1 | -2.85% | 
CCCOc1ccc(Cn2ccnc2)cc1[N+](=O)[O-] | 1% | 
COc1ccc(-n2c(C)nc3c(cnn3-c3ccc(F)cc3)c2=O)cc1 | 13% [at 46.1 µM] | 
O=C(COC(=O)c1ccc(Br)o1)NC12CC3CC(CC(C3)C1)C2 | 31% | 
CCCCN1C2CCC1CC(OC(c1ccc(F)cc1)c1ccc(F)cc1)C2 (stereo unspecified) |  | 3.55 µM (active)
COc1ccc(/C=N/Nc2nc(-c3ccc(C)cc3)c(C#N)c(=O)[nH]2)cc1 | -0.691% | 
Cc1ccc(CNC(=O)C(=O)c2cn(CC(=O)N3CCCC3)c3ccccc23)cc1 | -19.2% | 
CCN(CC(=O)Nc1ccc(OC)cc1)C(=O)c1ccc(Cl)c(S(=O)(=O)N2CCCC2)c1 | 1.55% | 
Cc1noc(C)c1CSCC(=O)N(CCC(C)C)c1c(N)n(Cc2ccccc2)c(=O)[nH]c1=O | -5.09% | 
CC(=NNC(=O)c1ccc2nc[nH]c2c1)c1ccc(Br)cc1 | -4.25% [at 46.1 µM] | 
COc1ccc(Br)cc1CN(C)C(=O)C1CC(=O)N(C2CCCC2)C1 (stereo unspecified) | -19.1% | 
